Assay outcomes deposited in PubChem by National Center for Advancing Translational Sciences (NCATS).
The sample as a whole holds a higher share of hits than the screen did.
Pf Dd2 inh: Plasmodium falciparum Dd2 growth inhibition. P. falciparum Dd2 growth, SYBR Green, 72 h. Potency, µM (series often up to 28.9 µM), for inactives: at the highest dose activity, negative = inhibition, hits mostly inhibitors. actives 4.3% (n = 120,000). AID 1347417; active means well fitted inhibition curve with a large enough effect;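 further: plate controls were DMSO vehicle for no effect and reference drug for full effect; nearly all actives have a fitted effect of over 65% in size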
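Readout: SYBR Green fluorescence, 485 nm excitation, 535 nm emission, after ~16 h lysis at 37C. Before that, Dd2-infected red cells (2.5% hematocrit) grew 72 h with compound, 29 uM top final concentration.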
Numbers without * were called inactive; i = inactive; ! = a repeat was not active; [ ] = another dose, or the depositor's remark. Potency means the concentration at half of the fitted maximal effect.

SMILES	Pf Dd2 inh
O=C1OCC2(CCN([S+](=O)([O-])c3ccc(C(F)(F)F)cc3)C2)N1Cc1ccccn1 (stereo not drawn)	-5.7%
N#Cc1ccccc1N1CCN(C(=O)CCc2ccc(F)c(F)c2)CC1=O	1.0%
CC1(C)NC(=O)N(CC(=O)N[C@H](Cc2ccccn2)C2CC(O)C2)C1=O (stereo partly drawn)	-5.6%
COc1cccc(-c2cc(-c3nc(C4CC(=O)N(C5CCCCC5)C4)no3)[nH]n2)c1 (stereo not drawn)	5.01µM*
Cc1ccc(-c2cccc(CN3CCCC(c4nc5ccc(C)cc5c(=O)[nH]4)C3)c2)c(C)c1 (stereo not drawn)	7.94µM*!
Cc1ccc(OCc2nc(C3CCN(C(=O)c4ccncc4)CC3)no2)cc1	i
CCc1cnc(C)nc1N1CCC(Oc2ccc3ccccc3c2)(C(=O)O)CC1	-8.6%
c1ccc(-c2nc(CC3CCCNC3)no2)nc1 (stereo not drawn)	-13.5%
O=C(NC1CCCCC1)N1CCC(c2noc(-c3cnccn3)n2)C1 (stereo not drawn)	0.7%[5.79 µM]
O=c1c2nc(NCc3ccccc3)ccc2ncn1Cc1ccccc1	i
COC(=O)c1ccccc1NC(=O)N1CCc2c(sc3c2CCCC3)C1c1ccc(F)cc1 (stereo not drawn)	i
CC(C)=CC(=O)N1CC[C@H](NC(=O)Nc2ccc(F)cc2F)[C@H]1C(=O)N[C@H](Cc1ccccc1)C(N)=O	22.2%
Cc1cc(-c2cc3c(nc2-c2ccccc2)nc(C(=O)NC2CCN(C)CC2)n3C)ccn1	6.31µM*
CCN(C(=O)CSc1nnc(-c2ccc(Cl)cc2)o1)c1ccccc1	5.2%
CCOc1cc(C2c3c(oc4cc(C)cc(C)c4c3=O)C(=O)N2CCO)ccc1O (stereo not drawn)	18.6%
Cn1nc(C2CCCN(C(=O)CCc3ccccc3)C2)n(-c2ccccc2)c1=O (stereo not drawn)	-19.1%
Cc1ccc(-n2nc3n(c2=O)CCN(C(=O)c2ccc(Cl)cc2)C3)cc1	-6.0%
Cc1cccc(-n2ncc(C(=O)N3CCN(c4ccc(C)cc4C)CC3)c2C2CCN(C(=O)OC(C)(C)C)CC2)c1	-25.4%
CC(C)CN1CCN(C(=O)C2CCCN(S(C)(=O)=O)CCC(=O)NCC2)CC1 (stereo not drawn)	-2.7%
CC(C)Oc1ccc(CNC(=O)CCCN2C(=O)CCn3nc(-c4cccn4C)cc32)cc1	3.9%
CC(=O)Nc1cccc(-c2ccc3ncn(-c4ccc(F)cc4F)c(=O)c3n2)c1	-22.0%[44.1 µM]
CCN1C(=O)COC[C@@H]1[C@H](O)c1ccc(NC(=O)COc2ccccc2)cc1	-8.2%[44.1 µM]
CN1CCN(C(=O)CCc2nc(C3CCCN3C(=O)NCCc3ccccc3)no2)CC1 (stereo not drawn)	-22.2%
Cn1c(CN2CCOC[C@H]2c2ncc(-c3ccc(Cl)s3)[nH]2)nc2ccccc21	11.2µM*
O=C(NCc1ccc(F)cc1)N1CCCC(Cn2cnc3cccnc32)C1 (stereo not drawn)	-2.1%
SMILES	Pf Dd2 inh
CCOCCCN1C(=O)c2[nH]nc(-c3ccccc3O)c2C1c1ccc(CC)cc1 (stereo not drawn)	11.2µM*
Cc1cnc(CC2CCN(C(=O)C3CCOC3)CC2)n1Cc1ccc(F)cc1 (stereo not drawn)	-2.6%
O=C(NC1CC1)c1cc(Br)cn2ccnc12	5.5%[44.1 µM]
COc1cccc([S+](=O)([O-])N2CCn3ncc(C(=O)Nc4ccc(Cl)cc4Cl)c3C2)c1	-14.8%
O=C(NCCNc1cccnc1)C1CCC(=O)N(Cc2ccc(Cl)cc2)C1 (stereo not drawn)	-4.7%
c1ccc(NCCn2cc(C3CCCNC3)nn2)cc1 (stereo not drawn)	-4.5%
NC(=O)[C@@H]1C[C@H](Oc2cccnc2)CN1C(=O)CN1CCCCCC1	-15.6%
O=C(NCc1ccc(Cl)nc1)c1cccn2nccc12	-6.5%[44.1 µM]
COc1ccc(-c2cc(C(=O)Oc3ccccc3)c3cc(C)ccc3n2)cc1	4.47µM*
CC(C)CCN1C[C@@H]2C(=O)N(CCc3ccccc3)C(=O)[C@@H]2C1	8.91µM*
Cc1cc(NC(=O)CSc2nc3c([nH]c4ccccc43)c(=O)n2-c2ccccc2F)no1	10µM*
C[C@]1(CO)[C@H]2Cc3sc(NC(=O)c4ccc(F)cc4)nc3[C@@H](CC(=O)N3CCCCC3)[C@]2(C)CC[C@H]1O	i
CC1CCN(C(=O)CC(c2ccc(Cl)cc2)c2cn(C)c3ccccc23)CC1 (stereo not drawn)	7.94µM*
CC(C)CCN1CCC2CC(=O)NCCC2C1 (stereo not drawn)	i
Cc1cc(C)n(C(C)C(=O)N2CCn3nc(Cc4ccccc4)cc3C2)n1 (stereo not drawn)	-28.5%
Cc1cccc2nc(CNC(=O)c3cc(COc4ccc(F)cc4F)on3)cn12	-12.6%
CCOc1ccccc1C(=O)N1CCN(c2cc(-c3cccs3)[nH]n2)CC1	i
Cc1cccc(-c2cc(-c3ccccc3)nc(SCC(=O)Nc3ccccc3)c2C#N)c1	13.3%
CCOc1ccc(CN2CCN(c3ncnc4sc5c(c34)CC(C)CC5)CC2)cc1 (stereo not drawn)	24.6%
Cc1ccc(SCC(=O)Nc2ccc3oc(-c4cccc(C)c4)nc3c2)cc1	-3.9%
O=C(Nc1ccc2[nH]ccc2c1)c1ccc(-c2ncc3cnc(C4=CCOCC4)cn23)cc1	1.58µM*
